Data as given in ChEMBL document CHEMBL3988442, “University of Dundee, Small-Polar-MMV Screening Library” (2021).

How the values were obtained:
[1] = biological target: T1, Aspartate--tRNA(Asp/Asn) ligase (Mycobacterium tuberculosis (strain ATCC 25618 / H37Rv)) (UniProt P9WFW3); assay: Assay for Asp RNA synthetase-1 from Mycobacterium tuberculosis; format: functional; parameters: scale not given: direction of the effect not stated beside the values; settings: 30 µM; further: in the data most compounds retested in dose-response had high values
T1 sequence (whole entry): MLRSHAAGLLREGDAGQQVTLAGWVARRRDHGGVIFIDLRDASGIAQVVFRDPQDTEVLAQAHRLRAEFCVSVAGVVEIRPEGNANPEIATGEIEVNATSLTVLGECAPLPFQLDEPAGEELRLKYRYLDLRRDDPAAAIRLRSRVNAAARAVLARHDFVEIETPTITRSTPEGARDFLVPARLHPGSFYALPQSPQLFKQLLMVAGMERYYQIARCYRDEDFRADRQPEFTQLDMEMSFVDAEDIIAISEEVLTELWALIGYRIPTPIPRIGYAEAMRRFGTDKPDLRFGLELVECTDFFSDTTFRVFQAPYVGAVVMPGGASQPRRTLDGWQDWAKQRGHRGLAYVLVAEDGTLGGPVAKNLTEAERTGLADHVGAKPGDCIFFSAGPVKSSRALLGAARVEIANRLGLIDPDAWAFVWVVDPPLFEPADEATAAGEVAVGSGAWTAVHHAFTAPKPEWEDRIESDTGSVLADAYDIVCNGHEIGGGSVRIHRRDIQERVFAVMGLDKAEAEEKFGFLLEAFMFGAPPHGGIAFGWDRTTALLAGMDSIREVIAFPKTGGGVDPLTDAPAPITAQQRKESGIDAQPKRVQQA

[2] = biological target: Shiga toxin 2 (Escherichia coli O157:H7) (UniProt P09385+P09386); assay: E. coli 0.157:H7 Shiga Toxin SOP - stx2 screening assay; format: functional; parameters: scale not given: direction of the effect not stated beside the values; settings: 30 µM

Structure (SMILES)	Percent Effect [1] [%]	Percent Effect [2] [%]
O=C(NCCc1nnc2n1CCC2)NCC1(c2cccc(F)c2)CC1	-2.55	4.87
CCc1nccn1-c1cncc(C2CCCN2Cc2ccc(F)cc2)n1 (configuration not stated)	1.57	-28.9
Cc1n[nH]c(C2CN(C(=O)CCc3ccco3)CCO2)n1 (configuration not stated)	7.13	-9.36
CN1CCCC(Cc2ccnc3ccncc23)CC1 (configuration not stated)	-3.5	-21.3
CC(C)CS(=O)(=O)N1C[C@H]2C[C@H](C(=O)NCc3ccccc3)[C@@H](C1)O2	2.67	-41.8
COc1ccc2cc(C(=O)N3CCCCC3CC(N)=O)[nH]c2c1 (configuration not stated)	-1.12	4.87
COCCCNC(=O)CCn1nc(C)c2ccccc21	-2.88	-11.5
Cc1cccc(CN2C(=O)CC[C@@H]3[C@H]2CCN3CC2CCOCC2)n1	-1.51	-5.24
CN1CC(=O)N(c2cccnc2)CC12CCN(C(=O)C1CCCCC1)C2 (configuration not stated)	6.7	-1.32
Cc1cnn(CC2CCCN2c2nn3cc(C)nc3s2)c1 (configuration not stated)	-9.79	-13.5
O=C(Cc1ccccn1)N1CCc2nc(-c3cnccn3)nc(O)c2C1	-2.49	4.64
CNS(=O)(=O)CCCN1CCCC1c1noc(C2CC2)n1 (configuration not stated)	-2.37	4.89
Cn1nnc2c1CCN(CC1CC1)C2COCc1ccccc1 (configuration not stated)	1.84	0.25
Cc1ccc2c(ccn2CC(=O)NC[C@@H]2CCCN3CCCC[C@H]23)c1	2.12	-7.12
NC(=O)C1CCCN(C(=O)c2cnc3c(cnn3C3CCCC3)c2)C1 (configuration not stated)	-6.91	-20.7
C1CC(NCc2nc(C3CC3)no2)CN(Cc2noc(C3CC3)n2)C1 (configuration not stated)	-2.94	13.3
COc1cc(C(=O)N2CCCC(CNS(C)(=O)=O)C2)cc(OC)c1C (configuration not stated)	-4.03	25.9
O=C(N[C@@H]1CN(Cc2ccsc2)[C@@H]2CCCO[C@@H]21)C1CC1	-0.611	-18.9
O=C(CCNc1ncccn1)N1CCCC(n2ccnc2)C1 (configuration not stated)	1.03	-9.67
CC(c1nc(C2CC2)no1)N1CCN(Cc2ccccc2F)CC1 (configuration not stated)	-7.52	8.03
Cc1ccc(CC(=O)N2CSCC2C(=O)N(C)Cc2ccco2)o1 (configuration not stated)	8.09	12
O=C(CCc1cscn1)N1CCCC(c2ccn[nH]2)C1 (configuration not stated)	-1.82	5.88
N#CCSCCCN1CCN(C(=O)c2ccc(Cl)cc2)CC1	0.593	-35.2
COc1ccc(C[C@H]2CN(c3nnc(C)s3)CC[C@@H]2OC)cc1	7.75	-17.5
COc1ccc(S(=O)(=O)N2CCC(S(C)(=O)=O)CC2)cc1C	1.12	-1.05
Cc1cnn(CC2CCCN2C(=O)c2ccc3cc[nH]c3c2)c1 (configuration not stated)	-4.26	1.09

Structure (SMILES)	Percent Effect [1] [%]	Percent Effect [2] [%]
COc1cc(CNC2CCc3nc(C(C)C)nn3C2)cc2c1OCO2 (configuration not stated)	1.32	15.4
Cc1ccc(C)c(C(NC(=O)C2CC2)c2cccnc2)c1 (configuration not stated)	-0.277	-13.4
CCO[C@@H]1CCN(C(=O)c2cscn2)[C@@H]1Cc1cnn(C)c1	-2.13	1.75
CC(=O)c1ccc(N2CCCC(CO)(CCOc3ccccc3)C2)nc1 (configuration not stated)	-2.11	-9.89
COCC(=O)NC1CC2(CCN(Cc3ccco3)CC2)c2ccccc21 (configuration not stated)	5.52	-5.13
CCOCC(O)CN1CCN(C(=O)CC(C)(C)C)CC1 (configuration not stated)	-3.73	14.9
O=C(Cc1cn2ccsc2n1)N1CCCC(n2cncn2)C1 (configuration not stated)	-0.0111	-30
CCc1noc(C(C)N2CCC(N3CCCC3)CC2)n1 (configuration not stated)	-8.83	-5.16
Cc1oc(C)c(C(=O)NCc2cccc(NC(=O)CN(C)C)c2)c1C	-5.4	-39.7
Cc1noc(C)c1CN1CC[C@@H](OCC2CC2)[C@@H](Cc2ccccc2)C1	0.779	16
O=C(NC[C@]12COC[C@H]1CN(Cc1nccs1)C2)N1CCCC1	1.45	-23.5
CCOCCCNC(=O)c1cc(C)nc(N2CCCC2)n1	-5.84	-10.3
CC(C)c1nc(C2CCCN(C(=O)c3ccc4[nH]cnc4c3)C2)no1 (configuration not stated)	2.42	0.178
Cc1ccc2oc(C(=O)N3CCc4nnc(N(C)C)cc4C3)cc2n1	1.25	-14.3
c1ccc(-c2cnc(CN3CCCC3Cn3cncn3)o2)cc1 (configuration not stated)	-6.65	8.27
CCc1[nH]ncc1C(=O)N1CCCC(n2cccn2)C1 (configuration not stated)	-2.98	3.89
O=C(c1cccn1Cc1cccs1)N1CCN(C(=O)C2CC2)CC1	4.89	-4.84
O=C(NCc1cn2c(n1)CN(CC1CCOCC1)CC2)C1CCC1	0.662	-18.2
COc1ccc(S(=O)(=O)NCc2cccnc2N(C)C)cc1F	-1.03	-9.13
O=C(c1cnco1)N1C[C@@H]2CC[C@H](Oc3cccc(F)c3)[C@@H]2C1	-3.5	-73.9
C[S+]([O-])c1nncn1CC(=O)c1ccc(Cl)c(Cl)c1 (configuration not stated)	1.03	-25.1
Cc1cc(CN2CCC(CNC(=O)c3ccc(O)c(Cl)c3)C2)[nH]n1 (configuration not stated)	3.15	-15.7
Fc1cccc(-c2nc(CN3CCOC(Cn4cncn4)C3)co2)c1 (configuration not stated)	-4	1.8
CN(CC1CCCO1)C1CCN(CCc2ccccn2)CC1 (configuration not stated)	3.12	-6.44
CN(Cc1ccncc1)CC(c1cccs1)N1CCOCC1 (configuration not stated)	-5.01	-26
CC(=O)N1CC(=O)N(c2ccccc2)CC12CCN(Cc1nccs1)C2 (configuration not stated)	7.34	-17.5

Structure (SMILES)	Percent Effect [1] [%]	Percent Effect [2] [%]
CC(C)(C)C(O)CN1CCN(C(=O)c2cccc3[nH]ncc23)CC1 (configuration not stated)	-5.46	-5.59
c1cncc(C2COC3(CCN(CC4CC4)CC3)C2)c1 (configuration not stated)	-0.915	-13.1
CCc1noc(C(C)N(C)CC(=O)Nc2cccc(C)n2)n1 (configuration not stated)	-1.61	-14.2
O=C(NCc1ccco1)c1nn(C2CCS(=O)(=O)C2)c2c1CCCC2 (configuration not stated)	-2.28	8.96
COCC(=O)NCc1cccc(Br)c1	-1.9	20.1
CCc1ncc2c(n1)CN(CC(=O)NCCOc1ccccc1)CC2	2.89	23.5
O=C1OC2(CCN(C3CCCOC3)CC2)CN1CCc1ccccc1 (configuration not stated)	1.52	-27.2
Clc1cc(CN2CCCC2Cn2cncn2)c2ncccc2c1 (configuration not stated)	-0.0583	6.1
Cc1noc([C@@H]2C[C@H]3OCC[C@H]3N(S(C)(=O)=O)C2)n1	-0.616	-25.2
Nc1cc(CCCNC(=O)NC2CC2)nn1-c1ccccc1	-4.03	-2.96
COc1cc(OC)c(C2Nc3cc(Cl)ccc3C3=NCCN32)cc1OC (configuration not stated)	-6.02	-48.2
CCc1nccn1C1CCCN(C(=O)c2cnn(C)c2C2CC2)C1 (configuration not stated)	-4.23	21.1
c1cnnc(N2CCCC2CNCc2ccsc2)c1 (configuration not stated)	-3.81	-8.21
COc1cc(CNCCc2nc(C)cs2)cc2c1OCCO2	-4.99	14.4
CCN(CCn1cccn1)Cc1nc(-c2ccccc2F)oc1C	-0.808	-3.06
COc1ccc2nnc(CCCC(=O)NCCC3=CCCCC3)n2n1	0.319	-54.6
CCN(CCNC(=O)c1ccccc1Br)C1CC1	-1.24	9.65
CN(C)S(=O)(=O)N1CCC(Oc2ccccn2)CC1	3.02	10.6
Cc1cc(C[S+]([O-])CC(=O)NCC(C)C)no1 (configuration not stated)	-2.03	4.91
c1ccc(-c2nc(CN3CCCC3Cn3cncn3)cs2)cc1 (configuration not stated)	0.143	5.25
Cc1ncccc1O[C@H]1CCN(C(=O)Cc2cccs2)CC[C@@H]1O	-2.28	-7.15
NC(=O)C1CCN(Cn2nc(-c3ccccc3)oc2=O)CC1	9.54	-53.5
CC(C)c1n[nH]c(C2CN(C(=O)c3cccc4cn[nH]c34)CCO2)n1 (configuration not stated)	7.47	9.23
CC(C)c1nccn1C1CCCN(C(=O)c2cccc3c2OCO3)C1 (configuration not stated)	0.582	-1.21
CC(=O)N1CC(=O)N(c2cnn(C)c2)CC12CCN(Cc1ccsc1)C2 (configuration not stated)	4.83	-25.5
COCCN1CCCC(c2nc3c([nH]2)CC(C)(C)CNC3=O)C1 (configuration not stated)	2.91	0.913

Structure (SMILES)	Percent Effect [1] [%]	Percent Effect [2] [%]
COCCCN(C)C1CCCN(Cc2noc(C)n2)C1 (configuration not stated)	-3.09	-16.4
O=C1C(NCc2nnc3n2CCCC3)CCN1c1ccccc1 (configuration not stated)	-1.97	-28.4
O=C(CN1CCC(c2ccnn2CCO)CC1)NCC1CC1	-6.54	-19.2
O=C(c1ccc(Br)o1)N1CCN(Cc2ccc(OC(F)(F)F)cc2)CC1	-5.95	16.1
CCN1CCC(NC(=O)CN2CCCC2Cn2cncn2)CC1 (configuration not stated)	-1.82	-12.3
CN(C)Cc1nc(C(C)(C)NC(=O)C2CC(=O)N(CC3CC3)C2)no1 (configuration not stated)	-5.01	25.1
Cc1cnn(CCNCc2csc(-c3ccc4c(c3)OCO4)n2)c1	1.41	23.7
CS(=O)(=O)NCC1CCCN(C(=O)COc2ccc(F)cc2)C1 (configuration not stated)	-1.75	-25.1
COc1ccc(NC(=O)NC(C)(C)c2noc(C)n2)cc1	-6.73	-8.05
COc1ccccc1N1CCC(CNCc2cccc(OC)c2OC)C1 (configuration not stated)	10.8	-7.96
CCn1ccnc1CN1CCN(C(C)C(=O)N2CCC(C)CC2)CC1 (configuration not stated)	-3.5	-22.7
O=C(c1ccc[nH]1)N1CCN(CC2CCOc3ccccc3C2)CC1 (configuration not stated)	4.96	-20.9
O=C(c1cccc(OC2CCCC2)c1)N1CCCC(n2cncn2)C1 (configuration not stated)	-0.0372	16.8
CC(CN1CCOCC1)NCc1nncn1C1CCCCC1 (configuration not stated)	0.0836	-15.5
CCCn1ncc2c(C(=O)Nc3cnn(CC)c3C)cc(C3CC3)nc21	-1.49	-0.924
CCCc1noc(CN(C)C(=O)C2COc3ccccc3C2)n1 (configuration not stated)	1.75	-22.5
CC(C)Oc1cccc(C(=O)C2CCCN(C(=O)c3ccccn3)C2)c1 (configuration not stated)	-1.79	6.16
CCCn1ccc2ccc(NC(=O)N(C)CCOC)cc21	-4.94	-13.1
CC(C)=CCN1CCOC(Cn2nc(C)cc2C)C1 (configuration not stated)	-3.08	24.4
COCCN(Cc1ccoc1)C(=O)c1c(F)cccc1Cl	-3.31	5.86
CS(=O)(=O)c1ccc(CNC(=O)N2CCC(c3ccccc3)CC2)cc1	-2.06	7.64
Cc1cccnc1NC(=O)CSc1ccc2c(c1)OCCO2	0.668	-4.11
CCCNC(=O)CNC(=O)CCc1ccccc1Br	-2.76	-0.75
